Here are results for 68 sequences from PubChem BioAssay AID1508600 (Functional Genomics Laboratory (NCATS/FGL), 2020).

In all, about 53,000 sequences went through this assay and about 3,700 (7%) were called active. Shown is part of a subset that was picked to be rich in actives. Values without a mark were called inactive.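 The calls were made as follows: active = gene knockdowns whose robust z-score for IL-1 alpha signal is at least 2 or at most -2, so actives lie on both sides; inactive = the rest.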

The assay in a line: Components of the Cytosolic LPS Sensing Pathway: Gene Identification via Genome-wide siRNA Screen.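 Also: robust z of the log signal after scaling to non-targeting control siRNA wells of the plate.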 The conditions noted are these: RAW264.7 macrophages, IL-1a HTRF, actives lie on both sides, screened at 100 nM (by protocol), cells primed 5 h with Pam3CSK4 first. In a few lines:
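IL-1a HTRF of supernatants after 24 hour LipidA transfection of Pam3CSK4-primed (5 hours) RAW264.7 cells, 48h post-siRNA transfection (100 nM). Scores: percent of plate negative-control median, then log-based robust z-score.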
For orientation: Time-resolved FRET reads energy transfer from a long-lived donor to a nearby acceptor.
Regarding GGAGAGUAAAUACCGACAGTT against Homer2, the z-score was -0.133.

In the case of GGCCUUUUUGUUUAUGCUATT against Zan, the z-score is -0.0784. With GGCAGUCAGCUAAUGCUUATT against Pros1 the figure was -0.372; with CGGCUCAUCCGAUAUAUCCTT against Hcn2, -1.39.

Regarding CGCUCCAUUGCUCAGUAUUTT against Vtn, the z-score was 1.63. With GGUCCUACAGGAGAAGAUCTT against Tekt2 the figure was -2.09 (active); with GUGGUAAACAGAAUGGUGATT against Ccdc92b, -1; with GGAAGAAGCUCUAUGCUGATT against Fbxo9, -0.589. The same measure for GGAACUCACCCUCAGCUUGTT against Tmem260: 0.313; for GGAGCAGGAGAAAAUUUUGTT against Olfr437: -0.0124; for GCCAUUUGAAACUCUCCUGTT against Gstp3: -1.71. With GCUACGUUCAGUUCCAUUGTT against Eddm3b the figure was -0.321. On to GGCGACACAUUAAAAUAGUTT against Mepe, for which the z-score is 2.19 (active). The same measure for CCGGAGUCAGUAUCCAGAATT against Ndufaf4: -0.282; for GGAGUAGAAGAAGAGGAGUTT against Mrpl50: 0.946.

GGAAAGUUCCCAUGUUCUCTT against Mgat4f: the z-score was 1.33. The same measure for GGCUUAUCAUACCUGGUUGTT against Olfr691: 0.404; for “CCUUAGUAUGUAUGUGGUATT against Map10”: -2.65 (active); for GGAUCUUUUCAGGUUCUAATT against Olfr659: 0.377. The same measure for GGCACAGCUUGCUGAAGCUTT against Atp11b: -1.76.

In the case of GUGUAUGCGCUGAUCCUAUTT against 1700020N01Rik, the z-score is 0.181. CGAGCCAUACCUUCAACUGTT against Ncoa2: the z-score is -0.815. Consider GCGAUCUAGAAAUUGACAATT against St13, for which the z-score was -0.59. Regarding GCAGAAUGUCACUAAGUGCTT against Sdcbp2, the z-score was 0.271.

GGACAUUCUGCUACACAAGTT against Bsx: the z-score is 2.63 (active). With GGGCUCCUGGUUUAGUAAUTT against Zfp59 the figure was 1.04; with GCUAGUUAAGAGGAGGCUGTT against Nob1, -0.252; with GCUUGAUUGUCAGUUGGAATT against Tcp11, -0.364. GAAGUUCAAUGGAGAAGACTT against Arl2: the z-score is -0.825.

With GGUUCAUGGGUUUUAAGUGTT against Eif1, the z-score was 2.25 (active).

In the case of GGCUCAAGGUUUUCUCUACTT against Olfr710, the z-score is -0.0341. With CCCACUUUCUUUGAUAACUTT against Bcl2l11, the z-score is 0.585. With GGGUCAACUACUCACACUGTT against Crhr2 the figure was 0.78; with UAAAUGAGCUCGUAAUCUUTT against Olfr874, 3.23 (active); with GCGGCACUUUAUCAUUAUCTT against Hint3, 0.398. With GGCAACAAAAAAAUCCCAATT against Cd160 the figure was -0.647. With GCCGGUAAAAUUAAGGUGATT against Cyp2j9 the figure was -0.13; with GGACAUAUAUAGCAAGGAGTT against Polrmt, 1.07; with CCCUUGUCUAAAAUAUACATT against Zfp941, -0.387.

Turning to GGAUCCUUCGAAUCCUGAATT against Cst11, the z-score is -0.372. Consider GGAAAUAAAGUGAGUUUUGTT against Etaa1, for which the z-score is 4.95 (active). With CGGUGAUGGUUCAUUUGCATT against Zmiz2 the figure was 1.36; with CGUAGUGUUCUGUGUUUAUTT against Mif, 1.36. With GGAAGGCAUUGAAGCUGAATT against Armt1 the figure was 0.447; with GCUAUGGGUAAACUUUUUGTT against Olfr354, 0.905; with GGAGAGCUAGCCUUAAUAATT against Bspry, 4.21 (active). With GGCACCUCUGCUUUUAAAGTT against Mrm2 the figure was 0.926.

Turning to GGGUUGCUUCAACUUUUAGTT against Mpp1, the z-score was -0.346. Turning to GGAUAAAGCAUCAGACAAATT against Hmgn1, the z-score is -0.202. With CCUUACACUAAGAAAAAGGTT against Rad50 the figure was -0.0689; with GGUGAUGGAAUACCAAAGGTT against Dnajc28, -0.736.

Consider GGUGCUGUUUAAAACACAGTT against Aurka, for which the z-score was 1.25. In the case of GGCGAGUUCCAGAUUCUUCTT against Car3, the z-score was 1.69. With GCUCGCCUGCAUUUCAUCATT against Pank4 the figure was 3.3 (active); with GGCAUCUGACGAUAAUGAUTT against Lman2l, -0.337; with GGAAAGAAGGUGAACAACATT against Phax, 1.96. The same measure for GGAGAAGAUCACAAGAGGGTT against Slc35b1: -0.736; for “GGCUAAAAUAAAGAAGAAGTT against Cfap100”: 0.00546. With GGUCAGCGAACCACGAUAATT against Olfr314 the figure was -0.792; with CGGAUAUGAGAUGAGAAUGTT against Morn4, -2.4 (active); with GGAAAUCAAAGAGAAAGUUTT against Rassf3, -0.748.

On to CCUUGUAGCUCUGAGGAUATT against Teddm3, for which the z-score is -0.529. Turning to GGAAGAGUGACUUGUGCAATT against Slc28a2, the z-score was 0.0125. With GGGAAAUCUAUUUUUGUGATT against Mob3c the figure was -1.77.

As to GGAAAUUGGUCCAGUUAUUTT against Magee1, the z-score was 1.37. The same measure for GGGUAAUGGGCCAGUAUCATT against Fam229b: -2.92 (active). The same measure for GUUACCUCGUGGAAAGCAUTT against Vmn1r43: -0.345; for GCUACAUGAUGUUCAUACUTT against Srpx: 0.38.
